The source of these data is ChEMBL document CHEMBL1961873, “Compounds: GSK PKIS; Assays: Nanosyn kinase panel” (2012).

The target of test [1] is Sphingosine kinase 1 (Homo sapiens) (UniProt Q9NYA1). To be noted: at 1 µM.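 Also: mean SPHK1 inhibition value reported from the GSK PKIS kinase panel screen.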
For test [2], the target named is T1, Sphingosine kinase 2 (Homo sapiens) (UniProt Q9NRA0).
T1 sequence (whole entry): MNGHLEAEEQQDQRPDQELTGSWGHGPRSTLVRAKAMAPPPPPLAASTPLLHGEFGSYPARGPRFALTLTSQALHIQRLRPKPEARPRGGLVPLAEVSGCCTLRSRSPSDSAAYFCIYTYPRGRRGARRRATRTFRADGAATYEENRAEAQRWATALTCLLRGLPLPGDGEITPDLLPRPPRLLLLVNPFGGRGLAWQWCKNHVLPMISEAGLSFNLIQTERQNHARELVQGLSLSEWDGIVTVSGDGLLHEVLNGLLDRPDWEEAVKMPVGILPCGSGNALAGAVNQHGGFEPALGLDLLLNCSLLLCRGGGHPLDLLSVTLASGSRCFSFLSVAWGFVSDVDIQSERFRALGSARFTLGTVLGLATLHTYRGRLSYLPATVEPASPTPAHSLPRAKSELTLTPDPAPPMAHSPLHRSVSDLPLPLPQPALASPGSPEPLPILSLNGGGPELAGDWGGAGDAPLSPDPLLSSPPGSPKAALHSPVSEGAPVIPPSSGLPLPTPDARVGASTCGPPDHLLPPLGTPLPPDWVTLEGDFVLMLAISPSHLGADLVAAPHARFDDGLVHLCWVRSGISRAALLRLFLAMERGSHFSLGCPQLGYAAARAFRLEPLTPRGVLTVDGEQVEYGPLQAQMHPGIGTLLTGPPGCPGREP
The settings on record: at 0.1 µM.

Test [3] has as its target T1, Sphingosine kinase 2 (Homo sapiens). To be noted: at 1 µM.
For test [4], the target named is Casein kinase II subunit alpha (Homo sapiens) (UniProt P68400). The settings on record: at 0.1 µM.
Sequence of Casein kinase II subunit alpha (Homo sapiens) (P68400 whole entry, looked up): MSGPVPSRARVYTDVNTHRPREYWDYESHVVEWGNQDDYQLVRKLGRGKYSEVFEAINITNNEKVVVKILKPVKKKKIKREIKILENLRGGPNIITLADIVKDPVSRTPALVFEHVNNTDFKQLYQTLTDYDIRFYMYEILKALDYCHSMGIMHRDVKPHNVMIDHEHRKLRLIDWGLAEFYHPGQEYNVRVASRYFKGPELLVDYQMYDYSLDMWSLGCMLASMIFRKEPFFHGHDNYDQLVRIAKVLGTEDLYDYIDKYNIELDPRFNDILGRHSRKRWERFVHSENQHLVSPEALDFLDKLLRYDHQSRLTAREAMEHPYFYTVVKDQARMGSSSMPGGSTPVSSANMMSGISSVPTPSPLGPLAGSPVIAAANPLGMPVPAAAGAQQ
For test [5] the target is unchanged. The settings on record: at 1 µM.
Test [6] has as its target T2, Inhibitor of nuclear factor kappa-B kinase subunit alpha (Homo sapiens) (UniProt O15111).
T2 sequence (whole entry): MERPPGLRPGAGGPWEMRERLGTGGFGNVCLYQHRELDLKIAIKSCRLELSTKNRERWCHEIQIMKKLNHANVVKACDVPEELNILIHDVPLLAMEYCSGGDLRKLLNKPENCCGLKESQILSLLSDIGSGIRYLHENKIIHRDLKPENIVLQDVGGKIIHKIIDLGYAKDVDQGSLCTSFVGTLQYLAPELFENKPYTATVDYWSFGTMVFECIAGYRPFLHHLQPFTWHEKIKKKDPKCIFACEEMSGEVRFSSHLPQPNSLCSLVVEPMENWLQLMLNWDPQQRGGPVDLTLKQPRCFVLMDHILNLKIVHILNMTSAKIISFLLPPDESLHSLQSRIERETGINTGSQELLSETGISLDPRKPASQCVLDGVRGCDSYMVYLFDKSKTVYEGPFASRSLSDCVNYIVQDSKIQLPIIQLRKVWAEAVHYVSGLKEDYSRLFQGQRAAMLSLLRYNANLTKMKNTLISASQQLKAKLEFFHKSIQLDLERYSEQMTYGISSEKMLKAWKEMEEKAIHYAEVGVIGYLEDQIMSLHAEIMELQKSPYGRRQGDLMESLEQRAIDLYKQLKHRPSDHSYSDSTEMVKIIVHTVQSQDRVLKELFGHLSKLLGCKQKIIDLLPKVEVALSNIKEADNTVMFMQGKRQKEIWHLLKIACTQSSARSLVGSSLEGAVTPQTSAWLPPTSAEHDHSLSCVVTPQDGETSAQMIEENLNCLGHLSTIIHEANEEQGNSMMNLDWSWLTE
The settings on record: at 0.1 µM.

Test [7] has as its target T2, Inhibitor of nuclear factor kappa-B kinase subunit alpha (Homo sapiens). To be noted: at 1 µM.
In test [8] the target is T3, Inhibitor of nuclear factor kappa-B kinase subunit beta (Homo sapiens) (UniProt O14920).
T3 sequence (whole entry): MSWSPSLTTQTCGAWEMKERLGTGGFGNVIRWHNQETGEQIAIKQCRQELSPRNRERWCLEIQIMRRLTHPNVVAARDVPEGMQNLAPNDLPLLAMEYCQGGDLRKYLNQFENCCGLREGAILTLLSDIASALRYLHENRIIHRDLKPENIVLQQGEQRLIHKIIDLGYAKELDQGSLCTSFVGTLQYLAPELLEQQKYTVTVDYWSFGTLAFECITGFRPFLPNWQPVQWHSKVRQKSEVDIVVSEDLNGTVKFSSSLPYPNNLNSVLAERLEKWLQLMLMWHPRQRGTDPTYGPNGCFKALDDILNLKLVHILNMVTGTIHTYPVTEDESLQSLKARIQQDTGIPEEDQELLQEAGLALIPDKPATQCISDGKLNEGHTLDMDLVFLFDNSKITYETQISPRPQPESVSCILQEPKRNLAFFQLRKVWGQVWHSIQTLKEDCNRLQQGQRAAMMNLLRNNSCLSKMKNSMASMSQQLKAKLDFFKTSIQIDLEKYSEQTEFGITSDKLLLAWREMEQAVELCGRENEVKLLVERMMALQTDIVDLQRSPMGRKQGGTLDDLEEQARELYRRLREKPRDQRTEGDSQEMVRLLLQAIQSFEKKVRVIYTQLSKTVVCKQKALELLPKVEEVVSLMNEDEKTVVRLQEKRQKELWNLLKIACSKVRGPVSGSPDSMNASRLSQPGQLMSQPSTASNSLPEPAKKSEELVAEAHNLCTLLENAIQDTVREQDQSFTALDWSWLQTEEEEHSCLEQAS
The settings on record: at 0.1 µM.

For test [9], the target named is T3, Inhibitor of nuclear factor kappa-B kinase subunit beta (Homo sapiens). To be noted: at 1 µM.
The target in test [10] is T4, Inhibitor of nuclear factor kappa-B kinase subunit epsilon (Homo sapiens) (UniProt Q14164).
T4 sequence (whole entry): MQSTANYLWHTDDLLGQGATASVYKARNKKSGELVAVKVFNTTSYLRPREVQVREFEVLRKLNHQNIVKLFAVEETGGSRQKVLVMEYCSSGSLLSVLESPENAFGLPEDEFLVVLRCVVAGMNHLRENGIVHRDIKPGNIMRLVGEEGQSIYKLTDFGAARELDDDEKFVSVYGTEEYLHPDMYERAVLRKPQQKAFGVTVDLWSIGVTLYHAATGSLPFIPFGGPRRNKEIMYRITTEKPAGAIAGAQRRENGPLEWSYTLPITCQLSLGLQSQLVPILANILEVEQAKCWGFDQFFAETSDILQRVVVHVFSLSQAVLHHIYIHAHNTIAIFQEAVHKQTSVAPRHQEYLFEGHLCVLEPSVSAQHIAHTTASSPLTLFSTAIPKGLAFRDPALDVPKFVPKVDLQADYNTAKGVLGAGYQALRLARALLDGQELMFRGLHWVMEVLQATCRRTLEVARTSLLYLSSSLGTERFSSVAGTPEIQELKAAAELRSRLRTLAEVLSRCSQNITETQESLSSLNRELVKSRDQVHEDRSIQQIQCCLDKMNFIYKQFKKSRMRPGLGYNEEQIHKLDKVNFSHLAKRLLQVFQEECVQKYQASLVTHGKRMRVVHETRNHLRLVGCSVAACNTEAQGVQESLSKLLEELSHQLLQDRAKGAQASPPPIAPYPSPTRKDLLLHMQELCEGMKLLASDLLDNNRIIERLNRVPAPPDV
The settings on record: at 0.1 µM.

Test [11] has as its target T4, Inhibitor of nuclear factor kappa-B kinase subunit epsilon (Homo sapiens). To be noted: at 1 µM.
Test [12] deals with T5, Serine/threonine-protein kinase Nek1 (Homo sapiens) (UniProt Q96PY6).
T5 sequence (whole entry): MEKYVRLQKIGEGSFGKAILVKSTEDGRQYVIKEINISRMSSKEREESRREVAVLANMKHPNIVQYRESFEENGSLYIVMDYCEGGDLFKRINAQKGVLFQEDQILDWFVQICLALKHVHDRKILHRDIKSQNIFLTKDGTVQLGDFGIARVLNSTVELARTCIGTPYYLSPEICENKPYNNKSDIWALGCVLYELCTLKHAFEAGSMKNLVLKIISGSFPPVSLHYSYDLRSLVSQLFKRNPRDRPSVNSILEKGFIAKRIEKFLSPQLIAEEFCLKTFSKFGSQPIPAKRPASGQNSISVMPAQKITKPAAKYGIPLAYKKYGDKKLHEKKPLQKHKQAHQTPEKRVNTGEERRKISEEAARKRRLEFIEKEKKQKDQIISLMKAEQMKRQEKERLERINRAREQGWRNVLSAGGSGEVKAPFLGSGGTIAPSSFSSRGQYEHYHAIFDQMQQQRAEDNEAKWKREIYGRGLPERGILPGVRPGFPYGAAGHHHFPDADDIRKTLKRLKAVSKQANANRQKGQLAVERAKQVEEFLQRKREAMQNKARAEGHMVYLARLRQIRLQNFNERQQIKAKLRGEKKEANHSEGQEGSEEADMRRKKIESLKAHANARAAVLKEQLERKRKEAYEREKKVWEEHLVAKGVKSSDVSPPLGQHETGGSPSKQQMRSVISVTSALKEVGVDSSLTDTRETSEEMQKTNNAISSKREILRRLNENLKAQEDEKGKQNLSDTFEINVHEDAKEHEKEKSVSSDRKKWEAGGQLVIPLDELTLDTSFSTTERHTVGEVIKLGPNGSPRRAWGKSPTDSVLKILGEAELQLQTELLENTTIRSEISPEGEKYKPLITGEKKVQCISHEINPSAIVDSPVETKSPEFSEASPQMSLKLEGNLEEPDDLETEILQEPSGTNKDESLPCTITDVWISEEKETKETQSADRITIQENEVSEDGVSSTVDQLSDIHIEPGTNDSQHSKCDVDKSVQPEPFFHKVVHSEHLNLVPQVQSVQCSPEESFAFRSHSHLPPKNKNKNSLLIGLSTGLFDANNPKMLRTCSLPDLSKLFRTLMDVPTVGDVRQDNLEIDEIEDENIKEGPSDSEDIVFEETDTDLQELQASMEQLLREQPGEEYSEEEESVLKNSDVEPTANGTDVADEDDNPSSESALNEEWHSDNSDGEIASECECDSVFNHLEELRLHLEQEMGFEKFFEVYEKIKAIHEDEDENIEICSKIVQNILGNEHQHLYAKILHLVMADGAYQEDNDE
To be noted: at 0.1 µM.

Test [13] has as its target T5, Serine/threonine-protein kinase Nek1 (Homo sapiens). To be noted: at 1 µM.
Test [14] concerns the target T6, Serine/threonine-protein kinase Nek2 (Homo sapiens) (UniProt P51955).
T6 sequence (whole entry): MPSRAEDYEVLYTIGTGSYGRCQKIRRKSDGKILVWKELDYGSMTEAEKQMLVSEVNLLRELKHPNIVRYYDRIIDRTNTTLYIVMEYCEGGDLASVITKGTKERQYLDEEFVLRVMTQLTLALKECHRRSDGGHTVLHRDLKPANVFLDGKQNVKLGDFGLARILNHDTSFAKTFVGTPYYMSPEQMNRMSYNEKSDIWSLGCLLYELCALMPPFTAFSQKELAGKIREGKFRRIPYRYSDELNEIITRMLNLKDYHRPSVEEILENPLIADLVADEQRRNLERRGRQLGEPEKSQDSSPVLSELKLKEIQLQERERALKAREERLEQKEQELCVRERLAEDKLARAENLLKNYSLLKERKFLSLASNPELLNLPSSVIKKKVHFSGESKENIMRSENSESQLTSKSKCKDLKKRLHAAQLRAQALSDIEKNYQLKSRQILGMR
To be noted: at 0.1 µM.

The target in test [15] is T6, Serine/threonine-protein kinase Nek2 (Homo sapiens). To be noted: at 1 µM.
The target of test [16] is Serine/threonine-protein kinase Nek6 (Homo sapiens) (UniProt Q9HC98). To be noted: at 0.1 µM.
Sequence of Serine/threonine-protein kinase Nek6 (Homo sapiens) (Q9HC98 whole entry): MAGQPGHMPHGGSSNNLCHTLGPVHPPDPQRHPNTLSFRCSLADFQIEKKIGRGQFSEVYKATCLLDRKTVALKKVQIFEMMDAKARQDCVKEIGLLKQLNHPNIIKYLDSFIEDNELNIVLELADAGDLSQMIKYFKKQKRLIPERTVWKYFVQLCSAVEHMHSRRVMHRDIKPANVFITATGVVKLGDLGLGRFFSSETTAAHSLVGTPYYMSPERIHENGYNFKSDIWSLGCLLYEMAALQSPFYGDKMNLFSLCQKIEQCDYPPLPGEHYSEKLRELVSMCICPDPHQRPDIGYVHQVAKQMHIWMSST
The target is the same in test [17]. The settings on record: at 1 µM.
For test [18], the target named is Serine/threonine-protein kinase Nek7 (Homo sapiens) (UniProt Q8TDX7). The settings on record: at 0.1 µM.
Sequence of Serine/threonine-protein kinase Nek7 (Homo sapiens) (Q8TDX7 whole entry, looked up): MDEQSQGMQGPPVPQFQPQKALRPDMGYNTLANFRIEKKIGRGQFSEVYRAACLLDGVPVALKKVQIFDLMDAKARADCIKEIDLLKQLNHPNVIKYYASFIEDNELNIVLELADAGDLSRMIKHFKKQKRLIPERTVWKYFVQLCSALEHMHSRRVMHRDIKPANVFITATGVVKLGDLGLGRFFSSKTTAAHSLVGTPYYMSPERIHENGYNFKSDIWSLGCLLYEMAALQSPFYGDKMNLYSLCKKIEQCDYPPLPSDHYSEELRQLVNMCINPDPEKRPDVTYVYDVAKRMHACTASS
Test [19] has the same target. The settings on record: at 1 µM.
Test [20] concerns the target T7, Serine/threonine-protein kinase Nek9 (Homo sapiens) (UniProt Q8TD19).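 Also: reported value is the mean percent inhibition of NEK9.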
T7 sequence (whole entry): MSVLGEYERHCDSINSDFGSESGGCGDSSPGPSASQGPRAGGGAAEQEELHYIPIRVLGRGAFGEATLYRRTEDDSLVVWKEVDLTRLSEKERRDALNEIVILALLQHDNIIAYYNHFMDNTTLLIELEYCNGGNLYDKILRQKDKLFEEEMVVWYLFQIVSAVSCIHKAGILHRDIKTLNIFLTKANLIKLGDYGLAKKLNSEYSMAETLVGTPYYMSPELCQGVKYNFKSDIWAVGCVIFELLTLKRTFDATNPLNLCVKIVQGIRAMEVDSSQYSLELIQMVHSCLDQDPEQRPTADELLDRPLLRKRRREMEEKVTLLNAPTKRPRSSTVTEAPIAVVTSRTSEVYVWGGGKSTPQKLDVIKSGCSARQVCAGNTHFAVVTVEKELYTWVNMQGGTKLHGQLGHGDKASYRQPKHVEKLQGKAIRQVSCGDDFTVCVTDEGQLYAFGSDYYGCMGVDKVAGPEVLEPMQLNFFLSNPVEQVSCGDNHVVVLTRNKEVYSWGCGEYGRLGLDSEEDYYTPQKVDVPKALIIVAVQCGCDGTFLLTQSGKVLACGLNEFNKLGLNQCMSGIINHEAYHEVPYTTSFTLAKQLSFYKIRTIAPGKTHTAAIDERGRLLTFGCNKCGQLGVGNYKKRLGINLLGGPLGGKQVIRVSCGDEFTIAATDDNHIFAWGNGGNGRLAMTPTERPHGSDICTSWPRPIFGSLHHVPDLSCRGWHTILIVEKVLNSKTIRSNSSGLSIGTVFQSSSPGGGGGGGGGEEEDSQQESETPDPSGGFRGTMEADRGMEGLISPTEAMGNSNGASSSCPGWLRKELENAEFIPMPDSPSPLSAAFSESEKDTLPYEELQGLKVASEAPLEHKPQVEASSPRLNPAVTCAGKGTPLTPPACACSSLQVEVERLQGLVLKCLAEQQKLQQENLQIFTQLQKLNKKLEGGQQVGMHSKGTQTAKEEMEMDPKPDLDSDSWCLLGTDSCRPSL
To be noted: at 0.1 µM.

Sequence of Sphingosine kinase 1 (Homo sapiens) (Q9NYA1 whole entry): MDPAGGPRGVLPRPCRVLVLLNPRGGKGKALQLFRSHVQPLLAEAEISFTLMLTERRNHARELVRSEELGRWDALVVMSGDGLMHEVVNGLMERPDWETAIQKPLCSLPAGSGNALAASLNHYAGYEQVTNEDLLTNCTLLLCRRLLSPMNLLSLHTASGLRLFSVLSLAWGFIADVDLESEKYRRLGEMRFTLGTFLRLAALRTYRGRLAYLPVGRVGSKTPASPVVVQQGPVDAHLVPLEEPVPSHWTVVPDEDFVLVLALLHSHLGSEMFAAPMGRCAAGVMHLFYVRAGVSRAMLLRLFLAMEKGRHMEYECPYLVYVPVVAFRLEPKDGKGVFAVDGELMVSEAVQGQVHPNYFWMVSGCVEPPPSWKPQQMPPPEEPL

As for `CCN(CC)S(=O)(=O)c1ccc(OC)c(Nc2ncc(-c3ccccc3)o2)c1`, the inhibition in [1] is -3.4%; in test [2] it was -1.48%; in test [3] it was 0.49%; in test [4], 2.99%; in test [5] it was 15.1%; in test [6], 3.54%. Besides, the inhibition in test [7] was -6.23%; in [8], 0.24%; in test [9], -0.16%; in test [10] it was 2.98%; in [11] it was 1.73%; in test [12] it was -0.43%. The inhibition in [13] was 1.95%; in [14], 0.46%; in test [15], -0.71%; in test [16] it was 1.9%; in [17], 1.12%; in test [18], -0.6%. Moreover, the figures for the inhibition in test [19] and in test [20] were -0.03% and 2.38%, respectively.

By inhibition is commonly meant the drop in the measured response relative to a control, in per cent.
